Each structure is given as a SMILES string. Records with an inconclusive call do not appear. Where a call stands in place of a potency, no number is given. The source made the active and inactive calls. Calls come from the whole dose curve; as a rule, active = well fitted inhibition curve with a large enough effect; inconclusive = small, poorly fitted or top-dose-only effect; inactive = flat fitted curve, though single readings scatter.
Potency is the fitted concentration of half-maximal effect.

Luciferin 4-monooxygenase (Photinus pyralis), sequence (P08659 whole entry, looked up): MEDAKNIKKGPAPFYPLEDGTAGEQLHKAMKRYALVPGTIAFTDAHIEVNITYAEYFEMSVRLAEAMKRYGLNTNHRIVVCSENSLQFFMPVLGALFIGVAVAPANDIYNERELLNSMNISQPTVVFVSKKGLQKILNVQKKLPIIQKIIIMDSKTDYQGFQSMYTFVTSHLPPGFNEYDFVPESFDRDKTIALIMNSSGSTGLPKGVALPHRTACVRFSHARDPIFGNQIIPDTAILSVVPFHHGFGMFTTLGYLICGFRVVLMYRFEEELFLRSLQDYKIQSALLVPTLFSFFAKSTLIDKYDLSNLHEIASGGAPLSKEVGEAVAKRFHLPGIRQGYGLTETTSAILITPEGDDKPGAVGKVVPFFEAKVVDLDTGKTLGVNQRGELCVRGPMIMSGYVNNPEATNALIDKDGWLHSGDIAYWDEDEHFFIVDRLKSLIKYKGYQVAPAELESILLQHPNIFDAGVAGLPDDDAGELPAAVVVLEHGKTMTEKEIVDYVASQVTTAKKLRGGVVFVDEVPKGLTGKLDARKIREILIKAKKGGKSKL

The experiment addresses Luciferin 4-monooxygenase (Photinus pyralis) (UniProt P08659). Put plainly: Biochemical firefly luciferase enzyme assay for NPC (AID 624030). Note: nearly all actives have a fitted effect of over 70% in size. Particulars: purified P. pyralis luciferase, luminescence, 5 min; series mostly up to 58.6 µM. The source says:
Charcot-Marie-Tooth-Association [CMTA] National Center for Advancing Translational Sciences [NCATS] Charcot-Marie-Tooth (CMT) disease was first characterized by Jean-Martin Charcot and Pierre Marie in France and, independently, by Howard Henry Tooth in England in 1886. CMT is one of the most common inherited neurological diseases, affecting approximately 1 in 2,500 Americans. […] The most prevalent type of CMT is known as CMT1A and caused by a duplication of the PMP22 gene which leads to over-expression of this protein. PMP22 is a glycosylated intrinsic membrane protein accounting for 2-5% of the myelin protein content, and its over-expression results in demyelination and subsequently axonal loss. A pair of cellular transcription-based assays was developed in the S16 rat Schwann cell lines (Hai, M., et al., 2002) stably transfected with orthogonal reporters - firefly luciferase (Fluc) and beta-lactamase (beta-Lac) - whose expression is driven by an intronic regulatory element of the PMP22 gene (Jones, E.A., et al., 2011) to recapitulate endogenous expression of PMP22. A comprehensive library of approved drugs, the NCGC Pharmaceutical Collection (Huang, R., et al., 2011), was screened in the cross-validating platform of the orthogonal reporter assays to identify drug modulators inhibitory towards PMP22 expression. A set of counter-screens was devised to address non-specific activity of the library. An ATP-dependent CellTiter-Glo assay (developed by Promega Corp) was utilized to control cell viability. In addition, biochemical Fluc enzyme assay was performed to assess direct inhibition of the Fluc enzymatic activity. References Hai, M., Muja, N., DeVries, G.H., Quarles, R.H. and Patel, P.I. Comparative analysis of Schwann cell lines as model systems for myelin gene transcription studies. J Neurosci Res, 2002. 69(4): pp 497-508 Huang, R., Southall, N., Wang, Y., Yasgar A., Shinn P., Jadhav, A. , Nguyen, D.-T. and Austin, C.P., The NCGC pharmaceutical collection: a comprehensive resource of clinically approved drugs enabling repurposing and chemical genomics. Sci Transl Med, 2011. 3(80): p. 80ps16.
Compounds were transferred to the plates in 23nl, and one microliter/well luciferase enzyme-buffer solution (10 nM P. pyralis luciferase and 50 mM Tris Acetate final concentrations) was dispensed yielding a final reaction volume of […]. Luciferase luminescence was measured by a ViewLux plate reader within 5 minutes of enzyme-buffer addition. The % activity was determined by normalizing to the average readings of PTC124 (a positive control) relative to DMSO (0% Activity). The concentration-effect curves were then classified based on curve quality (r2), response magnitude and degree of measured activity.
`[N-]=[N+]=CC(=O)OCC(N)C(=O)O` (stereo not given): the Potency result is “inactive”.
Turning to `O=C(NCNC(=O)NC1C(=O)NC(=O)N1CO)NC1C(=O)NC(=O)N1CO` (stereo not given), the Potency entry was “inactive”.
To `CCC1(C)CC(=O)NC(=O)C1` belongs “inactive”; to `CNC(=O)OCC[N+](C)(C)C`, “inactive”; to `S=C(S)N1CCNCC1`, “inactive”.
As for `Cc1sc2ccccc2c1CC1=NCCN1`, the entry is “inactive”; as for `O=c1[nH]cc(N(CCCl)CCCl)c(=O)[nH]1`, “inactive”.
Consider `OC(c1ccccc1)(c1ccccc1)C1CN2CCC1CC2` (stereo not given), for which the Potency result was “inactive”.
On to `CCC1(c2ccccc2)C(=O)NC(=O)NC1=O`, for which the Potency entry was “inactive”.
To `CC12NC(Cc3ccccc31)c1ccccc12` (stereo not given) belongs “inactive”.
To `CCNC(C)Cc1cccc(C(F)(F)F)c1` (stereo not given) belongs “inactive”; to `N#CC1(N2CCCCC2)CCCCC1`, “inactive”.
To `CCC1(c2ccccc2)C(=O)NC(=O)N(C(=O)c2ccccc2)C1=O` (stereo not given) belongs “inactive”.
Take `O=[N+]([O-])c1ccc(F)c([N+](=O)[O-])c1`: the Potency result was “inactive”.
In the case of `O=C/C=C/c1ccccc1`, the Potency result is “inactive”.
To `O=C1CCO1` belongs “inactive”; to `O=C(O)C(Cl)(Cl)Cl`, “inactive”; to `CCCSP(=O)(OCC)SCCC`, “inactive”.
To `CCCCCCCCCC(=O)O[C@H]1CC[C@H]2[C@@H]3CCC4=CC(=O)CC[C@]4(C)[C@H]3CC[C@]12C` belongs “inactive”; to `CC(Cc1ccccc1)NC=O` (stereo not given), “inactive”.
To `O=Cc1ccco1` belongs “inactive”; to `CCOc1ccc2c3c1O[C@H]1[C@@H](O)C=C[C@H]4[C@@H](C2)N(C)CC[C@@]341`, “inactive”.
Turning to `CNC(C)C(O)c1ccc(O)cc1` (stereo not given), the Potency entry is “inactive”.
In the case of `CCC1(CC)C(=O)NC(=O)N(C)C1=O`, the Potency result was “inactive”.
To `CC(C)(O)C1C2OC(=O)C1C1(O)CC3OC34C(=O)OC2C14C` (stereo not given) belongs “inactive”; to `[Cl-].[Cl-].[Hg+2]`, 12.8 µM (active); to `COc1ccc2c3c1O[C@H]1C(=O)CC[C@H]4[C@@H](C2)N(C)CC[C@]314`, “inactive”.
As for `CCC(=O)O[C@@](Cc1ccccc1)(c1ccccc1)[C@@H](C)CN(C)C`, the entry is “inactive”; as for `CCN(CC)C(=O)/C(Cl)=C(\C)OP(=O)(OC)OC`, “inactive”; as for `C[C@@H](Cc1ccccc1)NCCC(c1ccccc1)c1ccccc1`, “inactive”.
Take `O=C(CS(=O)C(c1ccccc1)c1ccccc1)NO` (stereo not given): the Potency result was “inactive”.
As for `O=C1CN(O)C(c2ccccc2)=c2cc(Cl)ccc2=N1`, the entry is “inactive”.
In the case of `C/C(=C\c1csc(C)n1)[C@@H]1C[C@@H]2O[C@]2(C)CCC[C@H](C)[C@H](O)[C@@H](C)C(=O)C(C)(C)[C@@H](O)CC(=O)O1`, the Potency entry is “inactive”.
To `C#CC(C)(O)CC` (stereo not given) belongs “inactive”; to `O=CC=O`, “inactive”.
As for `NCC(O)c1cccc(O)c1` (stereo not given), the entry is “inactive”.
With `O=[N+]([O-])c1ccccc1`, the Potency result is “inactive”.
Regarding `O=C(NC(=O)c1c(F)cccc1F)Nc1ccc(Cl)c(Oc2ncc(C(F)(F)F)cc2Cl)c1`, the Potency entry is “inactive”.
In the case of `CC(=O)OC1CN2CCC1CC2` (stereo not given), the Potency result was “inactive”.
As to `Oc1cccc[c]1[Hg][Cl]`, the Potency was 10.2 µM (active).

For the origin of these results see PubChem BioAssay (NCATS).
